Source: PubChem
CSC inhib: blocks cancer stem cells; inhibition, % at 7.5 µM; cancer stem cell-like cells viability, luminescence; AID 2717; 300,000 compounds, 1.1% hits; in the data active = inhibition above about 75%; inconclusive = no clear call, values can overlap the other calls; tested in HMLE shEcad cells
PP5 inh: PP5 (human) phosphatase inhibition | 320,000 compounds, 0.18% hits | AID 1987 | purified PP5c, OMFP substrate fluorescence | P53041 | inhibition, % at 6.7 µM;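 active = inhibition above the campaign's mean inhibition across all tested compounds plus 3 SD, cut at about 9.5% in these data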
Calb FLC: affects C. albicans growth with fluconazole | C. albicans CaCi-2 (fluconazole-resistant clinical isolate) + fluconazole, Alamar Blue growth, 48 h | growth inhibition, % (concentration not given with the values) | 300,000 compounds, 0.57% hits;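 active = growth inhibition above about 58% in most replicates, limit read from the data, passing the limit was not always enough; inconclusive = exactly half the replicates above a set limit; inactive = most replicates below a set limit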;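 also: all wells also contain fluconazole at 8 µg/ml as a sub-toxic cotreatment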
PP1 inh: counter-screen for PP5 inhibitors: inhibitors of human PP1-alpha; P62136; purified PP1alpha, OMFP fluorescence; inhibition, % at 6.7 µM; 320,000 compounds, 0.9% hits; AID 2235;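 active = inhibition above the mean inhibition of all tested compounds plus 3 SD, computed separately for each screening campaign, cut at about 15% in these data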
Target sequence (P62136 whole entry, looked up): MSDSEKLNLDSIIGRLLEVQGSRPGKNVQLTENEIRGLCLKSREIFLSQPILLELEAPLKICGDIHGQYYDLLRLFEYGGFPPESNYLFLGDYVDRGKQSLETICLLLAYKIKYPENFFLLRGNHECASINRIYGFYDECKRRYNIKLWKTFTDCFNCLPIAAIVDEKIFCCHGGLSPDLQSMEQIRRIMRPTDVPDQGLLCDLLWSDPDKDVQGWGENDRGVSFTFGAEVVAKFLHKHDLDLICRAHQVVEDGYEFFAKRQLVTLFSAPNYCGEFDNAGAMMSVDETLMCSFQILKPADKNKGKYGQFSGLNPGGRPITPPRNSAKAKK
ALR inh: inhibitors of human sulfhydryl oxidase ALR; AID 485317; inhibition, % (no concentration beside the values); purified ALR, DTT oxidation, H2O2 HRP-luminol luminescence; 290,000 compounds, 3.8% hits; P55789;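 active = mean replicate inhibition above about 79%, with every replicate also reaching it, limit read from the data; inconclusive = only one of the two criteria met; inactive = mean below limit and not every replicate reaching it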
Target sequence (P55789 whole entry, looked up): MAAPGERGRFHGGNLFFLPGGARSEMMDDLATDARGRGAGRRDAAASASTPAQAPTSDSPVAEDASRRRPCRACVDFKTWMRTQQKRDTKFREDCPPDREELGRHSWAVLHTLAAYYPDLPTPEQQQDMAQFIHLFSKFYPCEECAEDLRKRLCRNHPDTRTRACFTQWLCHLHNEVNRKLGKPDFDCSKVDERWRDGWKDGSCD
Hits are given with their value; n = inactive; u = inconclusive; x = not tested or not shown. An excerpt weighted towards active compounds, which were near 5.4% of everything screened.

SMILES	CSC inhib	PP5 inh	Calb FLC	PP1 inh	ALR inh
CC(=O)Nc1ccc(SCC(=O)Nc2sccc2C#N)cc1	x	n	n	n	99
c1ccc2c(CCNc3ncnc4nc[nH]c34)c[nH]c2c1	n	n	n	n	98
COc1cc(/C=C2/NC(=O)N(Cc3ccccc3F)C2=O)ccc1Oc1ccc([N+](=O)[O-])cn1	n	n	n	n	x
Cc1cc(NCCCN2CCOCC2)n2ncc(-c3ccccc3)c2n1	n	n	n	n	n
COc1ccc(-n2c(CNC(=O)c3cccs3)n[nH]c2=S)cc1	n	n	n	n	n
COc1ccc(N2C(=O)CC(Sc3n[nH]c(-c4cccc(C)c4)n3)C2=O)cc1 (stereo not given)	n	n	n	n	99
O=[N+]([O-])c1cccc(-c2cn3ccccc3n2)c1	n	n	n	n	n
CN1CCN(S(=O)(=O)c2cccc(C(=O)Nc3cc(C(F)(F)F)ccc3N3CCCCC3)c2)CC1	86.6	n	n	n	n
Cc1cc(NC(=O)CSc2nnc(-c3c[nH]c4ccccc34)n2-c2ccc(Cl)cc2)no1	n	n	n	15	n
Brc1ccccc1-c1nnc(SCc2nc3ccccc3s2)o1	n	n	n	n	96
Cc1cc(C)c2c(=O)[nH]c(SCC(=O)Nc3ccc(N(C)C)cc3)nc2n1	n	n	n	n	99.3
CCCS(=O)(=O)N1CCN=C1SCc1cccnc1	n	n	n	n	98.5
Cc1nnc(SCC(=O)Nc2ccc3c(c2)OCCO3)n1N	n	n	n	n	n
CCOC(=O)CS(=O)(=O)c1nc(-c2ccc(F)cc2)cc(C(F)(F)F)n1	99	n	n	n	n
Cc1cc(NC(=O)c2cccc(S(=O)(=O)N3CCC(C)CC3)c2)no1	n	n	n	n	n
COc1ccc(C(C)NC(=O)c2ccc(Cl)cc2)cc1OC (stereo not given)	n	n	n	n	n
O=C(OC(C(=O)Nc1ccc(Cl)cc1C(F)(F)F)c1ccccc1)c1c(Cl)cccc1Cl (stereo not given)	n	n	n	n	x
O=C(NNc1ccc([N+](=O)[O-])cc1)c1ccco1	n	n	n	n	99
CCCCCCCCOC(=O)c1c(CSC(=N)N)n(C)c2cc(Br)c(OC(C)=O)cc12	76.3	n	n	16.5	n
CC(=O)Nc1ccc(S(=O)(=O)Nc2cccc3[nH]ncc23)cc1	x	n	n	n	n
CCOCC(=O)Nc1nc2ccccc2s1	n	n	n	n	86
CCOC(=O)c1ccc(N=C2NC(=O)CS2)cc1	n	n	n	n	98.2
COc1nc(-c2ccccc2)cc(C(F)(F)F)n1	n	n	n	n	n
CCCCOc1ccc(C2(C)NC(=O)N(C)C2=O)cc1 (stereo not given)	n	n	n	n	n
CC1=CC(C)(C)Nc2ccc(OC(=O)C(C)N3C(=O)c4ccccc4C3=O)cc21 (stereo not given)	n	n	n	n	n
SMILES	CSC inhib	PP5 inh	Calb FLC	PP1 inh	ALR inh
O=C(c1c[nH]c2ccccc12)C(Cl)c1ccccc1 (stereo not given)	83.5	n	n	n	n
c1ccc(CNc2c3ccccc3nc3ccccc23)cc1	n	n	n	n	n
CCc1n[nH]c(=S)n1/N=C/c1ccc(N(C)c2ccccc2)cc1	n	n	n	n	n
CCCCNC(=O)CC1N=C2c3ccccc3N=C(SCC(=O)Nc3ccccc3C)N2C1=O (stereo not given)	x	n	n	n	93.6
O=C(C1=C(O)C(=O)N(c2nccs2)C1c1ccccc1)c1cc2ccccc2o1 (stereo not given)	n	n	n	n	95.6
Cc1ccc(OCC(=O)NCCN2CCOCC2)cc1C	n	n	n	n	87
CCc1c(C)nc(SCc2cccnc2)[nH]c1=O	n	n	n	n	99
COc1ccc(-n2c(O)c(/C=N/NS(=O)(=O)c3cccc([N+](=O)[O-])c3)c3ccccc3c2=O)cc1OC	n	n	n	n	88.7
CCN(CCNC(=O)CN1CCN(Cc2ccc(Cl)cc2)C1=O)c1ccccc1	n	n	n	n	98.3
COc1ccc(Cl)cc1NC(=O)CCCNC(=O)c1ccc(Cl)cc1	n	n	n	n	n
COc1cccc(CNc2ccc3[nH]c(=O)[nH]c3c2)c1OCc1ccccc1	n	x	n	x	99
CC(C)N1CCC2(CC1)Oc1ccc(Br)cc1C1CC(c3cccnc3)=NN12 (stereo not given)	n	n	n	n	n
CCOc1ccc(CN(C(=O)c2oc3ccccc3c2C)C2CCS(=O)(=O)C2)cc1 (stereo not given)	x	n	101	n	n
COc1ccccc1N1CCN(/N=C/c2cccc(O)c2)CC1	n	n	n	n	n
CC(C)C(C)NC(=O)CSc1nc2scc(-c3ccco3)c2c(=O)n1-c1ccccc1 (stereo not given)	n	n	n	n	96.1
Cc1ccc(S(=O)(=O)N/N=C/c2ccccc2O)cc1[N+](=O)[O-]	n	n	n	n	96
CS(=O)(=O)c1cccc(C(=O)Nc2cccc(-c3nc4ccccc4[nH]3)c2)c1	n	n	n	n	99
COc1ccc(/C=C(\C#N)C(=O)NC(C)c2ccccc2)cc1O (stereo not given)	n	n	n	n	87
CCc1c(O)nc(SCC(=O)c2ccccc2)n(-c2ccccc2)c1=O	n	n	n	n	99.0
Nc1ccc(Oc2cccc(Oc3ccc(N)cc3)c2)cc1	n	n	116.1	n	99.8
COc1ccc(N2CCN(C(CNS(=O)(=O)c3cccs3)c3cccnc3)CC2)cc1 (stereo not given)	n	n	n	n	n
COCCn1cnc2c1c(=O)n(CC(=O)NCC(F)(F)F)c(=O)n2Cc1ccccc1	n	n	n	n	n
Cc1cc(-c2nn(-c3ccccc3)cc2/C=C2\SC(N)=NC2=O)ccc1OC(C)C	n	n	n	n	n
COc1cccc(N2C(=O)CC(Sc3nc(C)cc(C)n3)C2=O)c1 (stereo not given)	n	n	n	n	n
S=c1[nH]nc(-c2ccc3ccccc3n2)n1-c1ccccc1	n	n	n	n	n
SMILES	CSC inhib	PP5 inh	Calb FLC	PP1 inh	ALR inh
CC1CC(C)CN(S(=O)(=O)N2CCCC(C(=O)NCc3ccccc3Cl)C2)C1 (stereo not given)	n	n	n	n	n
NC(=S)N/N=C/c1cccc(O)c1O	n	n	n	n	98
O=C(N/N=C\c1ccc(F)cc1)c1ccc(Cn2cc(Br)c([N+](=O)[O-])n2)o1	n	n	n	n	n
CCN(CC)CC(=O)Nc1ccc2c(c1)Nc1ccccc1CC2	n	n	n	n	99
Cc1nc(-c2cccc(S(=O)(=O)N3CCCCC3)c2)cs1	n	n	n	n	n
Cc1ccc2nc(N3C(=O)C(O)=C(C(=O)c4ccc(C)o4)C3c3ccco3)sc2c1 (stereo not given)	n	n	x	15.8	n
Cc1cccc(C)c1NC(=O)CN(C)C(=O)CCc1nc2sc3c(c2c(=O)[nH]1)CCCC3	x	n	x	n	n
C/C(=N\NC(=O)CSCc1ccccc1Cl)c1cc(O)ccc1O	n	n	95.0	n	98.3
O=C(O)c1ccccc1C(=O)NCc1ccc(F)cc1	n	n	n	n	n
Cc1ccnc(N2C(=O)c3cccc4c([N+](=O)[O-])ccc(c34)C2=O)c1	121.1	n	n	n	n
Cc1ccccc1C(=O)NC(=S)Nc1ccccc1C(=O)O	n	n	n	n	n
